# Test results published in PubChem BioAssay.
# Calls of active or inactive are those of the source.
# Key:
# [1] = E. coli DRC41 culture turbidity changes, primary screen, E. coli filamentation inducer project, strain DRC41, OD650, 48 h (AID 1152);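 also: E. coli MC1000 strain DRC41 lacking acrAB efflux pump and sulA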; settings: E. coli DRC41 (acrAB sulA), higher = more signal, called active from +8 up or from −8 down
# [2] = small-molecule binders of probe aLefty1, primary screen, biochemical, small-molecule microarray, 635/667 nm fluorescence (AID 1153); settings: higher = more signal;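 also: score merges spot fluorescence with signal-to-noise ratio from the scanned slide images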
# [3] = PSAC antagonists in infected red cells, primary screen, cell-based, P. falciparum Indochina, OD700, 1 h (AID 1154); settings: P. falciparum Indochina infected RBC osmotic lysis, higher = more signal, called active from +8 up or from −8 down
# [4] = PSAC antagonists in infected red cells, primary screen, cell-based, P. falciparum Indochina, OD700, 2 h (AID 1155);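 also: lysis reports solute entry through the parasite surface anion channel PSAC; channel blockers reduce lysis of infected cells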; settings: P. falciparum Indochina infected erythrocytes, osmotic lysis OD700; higher = more signal, called active from +8 up or from −8 down
# [5] = osmotic lysis modulators in infected erythrocytes, primary screen, PSAC antagonist project, cell-based, P. falciparum Indochina, OD700, 3 h (AID 1156); settings: higher = more signal, called active from +8 up or from −8 down
# [6] = PSAC antagonists in infected red cells, primary screen, cell-based, P. falciparum Indochina, OD700, 18 h (AID 1157); settings: P. falciparum Indochina infected erythrocytes, osmotic lysis OD700, 18 h; higher = more signal, called active from +8 up or from −8 down
# [7] = modulators of S6 phosphorylation in cells, primary screen, cell-based, A549, cytoblot, luminescence, serum-stimulated (AID 1158); settings: A549 phospho-S6 cytoblot, 5 h, higher = more signal;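 also: serum-stimulated A549 lung adenocarcinoma cells; signal is phosphorylated S6 detected by cytoblot immunostaining with HRP secondary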
# [8] = target: NADPH oxidase 2 (Homo sapiens) (UniProt P04839); experiment: NOX2-dependent H2O2 signal modulators, primary screen, NOX inhibitor project, cell-based, HEK293-NOX2, PMA-stimulated, Amplex Red fluorescence (AID 1159); settings: 45 min, higher = more signal, called active from +8 up or from −8 down; also: test concentration not given here
# NADPH oxidase 2 (Homo sapiens), sequence (P04839 whole entry, looked up): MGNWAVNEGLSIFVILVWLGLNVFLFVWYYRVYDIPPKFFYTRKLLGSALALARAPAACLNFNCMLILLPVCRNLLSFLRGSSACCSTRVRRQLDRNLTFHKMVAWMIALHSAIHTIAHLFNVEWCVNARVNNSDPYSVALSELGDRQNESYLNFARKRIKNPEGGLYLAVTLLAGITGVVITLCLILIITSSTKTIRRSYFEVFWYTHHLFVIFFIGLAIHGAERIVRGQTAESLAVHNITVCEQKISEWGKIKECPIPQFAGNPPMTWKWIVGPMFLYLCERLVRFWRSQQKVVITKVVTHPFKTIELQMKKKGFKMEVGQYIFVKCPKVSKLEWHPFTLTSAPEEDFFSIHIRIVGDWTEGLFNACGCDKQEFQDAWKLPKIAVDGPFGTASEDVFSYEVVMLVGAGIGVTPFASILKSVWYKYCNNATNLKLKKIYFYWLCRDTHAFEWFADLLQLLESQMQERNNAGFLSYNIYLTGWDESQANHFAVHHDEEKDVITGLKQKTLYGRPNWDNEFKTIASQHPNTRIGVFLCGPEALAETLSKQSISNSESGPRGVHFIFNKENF
# [9] = target: NADPH oxidase 4 (Homo sapiens) (UniProt Q9NPH5); experiment: NOX4-dependent H2O2 signal modulators, primary screen, NOX inhibitor project, cell-based, HEK293-NOX4, tetracycline-induced, Amplex Red fluorescence (AID 1160); settings: 45 min, higher = more signal, called active from +8 up or from −8 down
# NADPH oxidase 4 (Homo sapiens), sequence (Q9NPH5 whole entry, looked up): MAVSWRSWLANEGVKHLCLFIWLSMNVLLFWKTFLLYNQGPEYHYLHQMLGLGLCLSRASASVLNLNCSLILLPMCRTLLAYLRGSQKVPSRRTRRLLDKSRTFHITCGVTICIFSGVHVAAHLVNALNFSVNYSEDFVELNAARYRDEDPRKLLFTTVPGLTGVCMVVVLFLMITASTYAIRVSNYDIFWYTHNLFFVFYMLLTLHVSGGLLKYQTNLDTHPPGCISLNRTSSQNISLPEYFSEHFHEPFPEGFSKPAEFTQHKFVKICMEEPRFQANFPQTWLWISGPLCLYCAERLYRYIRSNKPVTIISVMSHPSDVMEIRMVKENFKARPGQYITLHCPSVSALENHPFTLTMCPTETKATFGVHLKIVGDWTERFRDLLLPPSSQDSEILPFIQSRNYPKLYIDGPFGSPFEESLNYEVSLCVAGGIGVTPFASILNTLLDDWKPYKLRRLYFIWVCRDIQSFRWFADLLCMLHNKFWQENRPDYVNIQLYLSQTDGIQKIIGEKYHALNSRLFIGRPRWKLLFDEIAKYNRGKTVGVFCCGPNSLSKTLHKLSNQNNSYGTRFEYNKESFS
# [10] = target: NADPH oxidase 5 (Homo sapiens) (UniProt Q96PH1); experiment: NOX5-dependent H2O2 signal modulators, primary screen, NOX inhibitor project, cell-based, HEK293-NOX5, Amplex Red fluorescence (AID 1161); settings: HEK293-NOX5, ionomycin, 45 min, higher = more signal
# NADPH oxidase 5 (Homo sapiens), sequence (Q96PH1 whole entry, looked up): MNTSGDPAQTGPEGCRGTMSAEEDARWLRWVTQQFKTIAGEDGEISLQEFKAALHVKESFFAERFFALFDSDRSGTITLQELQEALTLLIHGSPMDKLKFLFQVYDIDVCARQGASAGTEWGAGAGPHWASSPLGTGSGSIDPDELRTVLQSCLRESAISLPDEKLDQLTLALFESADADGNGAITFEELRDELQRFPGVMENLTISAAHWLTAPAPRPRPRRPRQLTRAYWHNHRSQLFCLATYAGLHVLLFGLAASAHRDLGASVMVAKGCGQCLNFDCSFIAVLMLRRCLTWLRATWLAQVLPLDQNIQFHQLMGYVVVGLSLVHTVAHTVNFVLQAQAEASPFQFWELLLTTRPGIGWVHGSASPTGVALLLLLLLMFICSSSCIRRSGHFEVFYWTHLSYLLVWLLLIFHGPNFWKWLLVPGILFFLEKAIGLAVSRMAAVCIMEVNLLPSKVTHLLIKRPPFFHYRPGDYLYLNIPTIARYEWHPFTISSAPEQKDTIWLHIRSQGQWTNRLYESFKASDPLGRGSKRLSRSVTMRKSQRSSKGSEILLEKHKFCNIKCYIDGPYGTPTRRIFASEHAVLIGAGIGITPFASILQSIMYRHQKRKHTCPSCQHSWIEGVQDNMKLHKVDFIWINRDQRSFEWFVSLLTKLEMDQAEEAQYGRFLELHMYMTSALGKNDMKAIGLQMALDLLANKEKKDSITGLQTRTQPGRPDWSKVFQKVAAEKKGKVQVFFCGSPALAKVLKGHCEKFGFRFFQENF
# [11] = A549 cell viability effects, profiling panel, calcein-AM fluorescence, 48 h, basal (AID 1162); settings: higher = more signal; also: test concentration not given here
# [12] = adipocyte viability effects, profiling panel, cell-based, 3T3-L1 adipocytes, calcein-AM fluorescence, 48 h, basal (AID 1163); settings: 3T3-L1 adipocytes viability, higher = more signal; also: test concentration not given here
# [13] = HepG2 cell viability effects, profiling panel, calcein-AM fluorescence, 48 h, basal (AID 1164); settings: higher = more signal; also: test concentration not given here
# [14] = MM1S cell viability effects, profiling panel, calcein-AM fluorescence, 48 h, basal (AID 1165); settings: higher = more signal;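 also: viability of MM1S multiple myeloma cells under basal unstimulated conditions; test concentration not given here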
# [15] = basal RPMI8226 viability, no added stimulus, profiling panel, cell-based, calcein-AM fluorescence, 48 h, PK04 Diversity Set (AID 1166); settings: RPMI8226 myeloma viability, higher = more signal;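 also: cells grown under basal conditions without added stimulus; test concentration not given here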
# [16] = basal HepG2 mitochondrial membrane potential changes, profiling panel, cell-based, JC-1 fluorescence, 24 h, 100 nL compound (AID 1167); settings: higher = more signal; also: test concentration not given here
# [17] = basal 3T3-L1 adipocyte mitochondrial potential changes, profiling panel, cell-based, JC-1 fluorescence, 3T3-L1 adipocytes, 24 h, 100 nL compound (AID 1168); settings: JC-1 mitochondrial fluorescence, higher = more signal, called active from +8 up or from −8 down; also: test concentration not given here
# [18] = basal RPMI8226 mitochondrial membrane potential changes, profiling panel, cell-based, JC-1 fluorescence, 24 h, 100 nL compound (AID 1169); settings: RPMI8226 myeloma, JC-1 mitochondrial potential fluorescence, higher = more signal; also: test concentration not given here
# [19] = basal MM1S mitochondrial membrane potential changes, profiling panel, cell-based, JC-1 fluorescence, 24 h, 100 nL compound (AID 1170); settings: higher = more signal; also: test concentration not given here
# [20] = A549 lung cancer cell viability effects, profiling panel, resazurin fluorescence, 24 h, PK04 Diversity Set (AID 1171); settings: higher = more signal, called active from +8 up or from −8 down; also: test concentration not given here
SMILES,z-score [1],composite z-score [2],z-score [3],z-score [4],z-score [5],z-score [6],z-score [7],z-score [8],z-score [9],z-score [10],z-score [11],z-score [12],z-score [13],z-score [14],z-score [15],z-score [16],z-score [17],z-score [18],z-score [19],z-score [20]
Cc1ccc(S(=O)(=O)N[C@@H]2COC(=O)[C@H](C)COC(=O)CC=C[C@H]2C)cc1,-0.786 (inactive),-0.0493,0.345 (inactive),0.408 (inactive),0.563 (inactive),-0.0893 (inactive),-0.648,-0.108 (inactive),0.174 (inactive),0.343,0.449,0.518,0.53,0.228,0.274,0.539,-0.0933 (inactive),1.06,0.34,0.317 (inactive)
CC(C)c1ccc(NN2C(C(O)c3ccc4c(c3)OCO4)C=CC3C(=O)N(c4ccccc4)C(=O)C32)cc1 (stereo not given),-0.481 (inactive),-0.0593,1.76 (inactive),1 (inactive),0.126 (inactive),0.778 (inactive),-0.467,-0.488 (inactive),-0.912 (inactive),-0.752,-0.842,-0.293,0.367,-0.911,-0.369,-1.53,-0.462 (inactive),0.337,0.186,-0.616 (inactive)
COc1ccccc1CN1C(=O)c2ccccc2[C@@H](C(=O)NCC(F)(F)F)[C@@H]1c1ccc(CO)cc1,1.22 (inactive),-0.242,2.54 (inactive),0.346 (inactive),-0.114 (inactive),0.547 (inactive),-0.189,0.629 (inactive),0.732 (inactive),-0.0947,1.4,-0.467,1.67,-0.127,1.04,1.62,0.913 (inactive),0.28,-0.684,0.633 (inactive)
CCOc1ccc(N2C(=O)/C(=C/C=C/c3ccccc3OC)S(=O)(=O)C2c2cccc([N+](=O)[O-])c2)cc1 (stereo not given),3.21 (inactive),-0.0193,1.03 (inactive),0.282 (inactive),-1.1 (inactive),-1.04 (inactive),2.38,0.5 (inactive),0.389 (inactive),1.49,1.18,1.39,0.136,-2.72,-0.879,-0.855,-0.125 (inactive),-0.732,-0.0787,0.0969 (inactive)
COC(=O)C1=C(C)[C@@H](O)[C@@H](C)[C@H](c2c(OC)c(OC)c(C)c(OC)c2OC)O1,-0.472 (inactive),-0.356,0.211 (inactive),0.589 (inactive),0.336 (inactive),0.1 (inactive),-0.468,-0.101 (inactive),-0.0181 (inactive),0.536,-0.501,-0.63,0.287,0.631,-0.976,-0.206,0.657 (inactive),0.267,-0.722,-0.345 (inactive)
O=C1[C@H]2[C@H]3[C@H](O)[C@H](O)CC(=NOCc4ccccc4)[C@H]3CC[C@H]2C(=O)N1c1cccc(Oc2ccccc2)c1,0.0144 (inactive),-0.0193,6.64 (inactive),1.42 (inactive),0.969 (inactive),0.525 (inactive),-0.219,-1.86 (inactive),-1.01 (inactive),-3.91,0.382,-0.921,-0.6,-0.641,0.907,-0.988,0.394 (inactive),0.341,-0.721,0.188 (inactive)
CN1C(=O)[C@@]2(CCC(=O)OC(C)(C)C)N=C(c3ccc(OCCCO)cc3)O[C@H]2c2ccccc21,1.02 (inactive),0.0959,30.8 (active),26.6 (active),1.7 (inactive),1.11 (inactive),1.09,-2.05 (inactive),0.112 (inactive),-1.43,0.575,1.36,-0.614,-1.85,-3.45,0.543,-0.207 (inactive),-1.18,-0.696,-0.54 (inactive)
CCN1C(=O)[C@H]2[C@H]3[C@H](O)[C@H](O)CC(=NOC[C@@H](C)[C@H](OCc4ccccc4)C(C)C)[C@@H]3CC[C@H]2C1=O,0.618 (inactive),-0.144,0.551 (inactive),0.106 (inactive),0.061 (inactive),0.0723 (inactive),-0.357,-0.136 (inactive),0.338 (inactive),-0.287,-0.0364,0.387,-0.755,-1.76,-1.24,-1.39,-2.19 (inactive),-0.279,-0.187,-0.295 (inactive)
C=CC[C@@H]1C=C[C@H](ON=C(C)CCN2CCc3nc(CC)c(CC)cc3C2)[C@@H](CO)O1,0.31 (inactive),0.288,2.65 (inactive),0.37 (inactive),0.412 (inactive),0.294 (inactive),-1.15,-1.24 (inactive),0.492 (inactive),1.82,1.36,1.06,-1.47,-0.727,0.121,3.09,-1.31 (inactive),0.0868,-0.587,0.097 (inactive)
